The supplement of paper PMC3484114
± gives the standard deviation.

Tested on: OVCAR-3-derived ovarian cancer stem-like cells (spheroids)
Test: cell growth relative to untreated control; higher = more growth (less inhibition)
Settings: 2.29 µM; 96 h
Method in brief: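 Stem-like cells derived from OVCAR-3 spheroids were dissociated with trypsin and seeded at 50,000 cells/mL in stem cell medium in ultra-low attachment 96-well plates, then preincubated for 24 h. Each compound was added at 2.29 uM to 4 replicate wells and left for 96 h at 37°C, 5% CO2. Viability came from TOX8 resazurin fluorescence (ex 560/em 590 nm) read after 4 h. Percent growth was expressed relative to untreated wells, after blank subtraction and removal of outliers by the Grubbs test.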

| SMILES | cell growth |
| --- | --- |
| CC[C@]1(O)C[C@@H]2CN(CCc3c([nH]c4ccccc34)[C@@](C(=O)OC)(c3cc4c(cc3OC)N(C)[C@H]3[C@@](O)(C(=O)OC)[C@H](OC(C)=O)[C@]5(CC)C=CCN6CC[C@]43[C@@H]65)C2)C1 | 49.1 ± 11% |
| Nc1nc(SCc2ccccc2Cl)c2ncn(C3OC(CO)C(O)C3O)c2n1 (centres undefined) | 177 ± 61% |
| CC(C)c1ccc(O)c(=O)cc1 | 66.5 ± 20% |
| COc1cc(NS(C)(=O)=O)ccc1Nc1c2ccccc2nc2ccccc12 | 41.4 ± 12% |
| Nc1ccccc1N | 88.4 ± 25% |
| CN1CCN(CCCN2c3ccccc3Sc3ccc(C(F)(F)F)cc32)CC1 | 79.1 ± 24% |
| CC1(c2cccc3ccccc23)OC(=O)c2ccccc21 (centres undefined) | 116 ± 29% |
| Cc1ccccc1NC(=O)C(=O)C(C(=O)c1ccccc1F)C1OC(=O)c2ccccc21 (centres undefined) | 94.9 ± 13% |
| O=c1ccc2ccc(CBr)cc2o1 | 84.2 ± 21% |
| CN(C)C(=O)c1cccc(COc2ccc(N3C(N)=NC(N)=NC3(C)C)cc2Cl)c1 | 76 ± 15% |
| CCC1=C(C[C@H]2NCCc3cc(OC)c(OC)cc32)C[C@H]2c3cc(OC)c(OC)cc3CCN2C1 | 21.1 ± 7.4% |
| CCN(CC)CCNc1ccc(CO)c2sc3ccccc3c(=O)c12 | 99 ± 39% |
| CN(C)c1cccc(F)c1C(=O)NC(=O)Nc1ccc(Cl)cc1 | 102 ± 28% |
| [N-]=[N+]=Nc1ccc2c(c1)Sc1ccccc1N2CCCCN1CCN(Cc2ccc(C(=O)c3ccccc3)cc2)CC1 | 95.1 ± 13% |
| Cc1cc(-c2nc3ccccc3s2)ccc1N | 73.6 ± 9% |
| Cc1ccc(S(=O)(=O)ON=C2CC(c3ccccc3)N(C)C(c3ccccc3)C2)cc1 (centres undefined) | 96.7 ± 22% |
| O=C1C=CC(CC(=O)c2ccc3ccccc3c2)O1 (centres undefined) | 112 ± 18% |
| O=C(C[n+]1ccc2ccccc2c1)c1ccc2ccc3ccccc3c2c1 | 95.1 ± 31% |
| COC1=C(N)C(=O)c2nc(C)ccc2C1=O | 125 ± 79% |
| CC(C)(C)N(Cc1ccc2c(c1)OCO2)C(=O)/C=C\[S+]([O-])c1ccccc1 (centres undefined) | 41.6 ± 10% |

| SMILES | cell growth |
| --- | --- |
| O/N=C(\CC(O)(C(F)(F)F)C(F)(F)F)c1cccc(Cl)c1 | 87.8 ± 16% |
| CCCc1c(Cl)nc(Cl)nc1Cl | 96.4 ± 19% |
| CN1CCN(CCNc2ccc(CO)c3sc4ccccc4c(=O)c23)CC1 | 49.7 ± 14% |
| COc1ccc(/C=C2\N=C(c3ccccc3)OC2=O)c(OCc2ccccc2)c1 | 69.7 ± 24% |
| CCCCCCCCCCCCCCCCCCOCC(COP(=O)([O-])OCC[N+](C)(C)C)OC (centres undefined) | 93 ± 25% |
| CN(Cc1cnc2nc(N)nc(N)c2n1)c1ccc(C(=O)N[C@@H](CCC(=O)O)C(=O)O)cc1 | 96.7 ± 31% |
| Cc1ccc(S(=O)(=O)NC(=O)NC2=NC(C)(C)N(c3ccc(Cl)c(Cl)c3)C(N)=N2)cc1 | 84.1 ± 23% |
| Nc1ncnc2c1ncn2C1OC(CO)C(O)C1O (centres undefined) | 111 ± 13% |
| Nc1nc(=S)c2ncn([C@@H]3C[C@H](O)[C@@H](CO)O3)c2[nH]1 | 110 ± 13% |
| C1CN(c2nnc(N3CCC3)nn2)C1 | 104 ± 18% |
| O=C1c2cccc(NCCCNCCO)c2C(=O)c2cccc(NCCCNCCO)c21 | 57.9 ± 16% |
| CCCC[S+]([O-])CC(CO)NC(=O)/C=C\c1c(C)[nH]c(=O)[nH]c1=O (centres undefined) | 105 ± 28% |
| CC(Cc1ccccc1)NC1=NCCO1 (centres undefined) | 88.1 ± 13% |
| CN(C)C(=S)/N=c1\ss/c(=N\C(=S)N(C)C)n1-c1ccc2c(c1)OCO2 | 76.4 ± 5.8% |
| CCOC(=O)c1ccc(N=Cc2ccc(N(CCC#N)CCC#N)cc2)cc1 | 101 ± 20% |
| COC1(O)C(=O)c2ccccc2OC1(OC)c1ccccc1 (centres undefined) | 118 ± 26% |
| CN(C)c1ccc(/C=C2\CCc3ccccc3C2=O)cc1Br | 91.4 ± 12% |
| Cc1ccc(N=N/C(=N\NC(=O)c2ccc(C)cc2)c2ccc(N(CCC#N)CCC#N)cc2C)cc1 | 74.4 ± 26% |
| C=CC(=O)N1C/C(=C\c2ccc(Cl)cc2)C(=O)/C(=C/c2ccc(Cl)cc2)C1 | 59.7 ± 22% |
